Screens (PubChem BioAssay)
Pf growth 96h = Primary qHTS for delayed death inhibitors of the malarial parasite plastid, 96 hour incubation; P. falciparum luciferase reporter growth, 96 h; Potency, µM (highest dose often 28.7 µM), most hits filed as inhibitors; actives 6.9% (n = 320,000)
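Cell-based qHTS: luciferase-tagged P. falciparum in erythrocytes (2% hematocrit, 0.05% parasitemia final) incubated with compounds for 96 hours, 37 C, 5% CO2; luciferase detection reagent then added and luminescence measured.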
Cycloheximide cs = Cycloheximide Counterscreen for Small Molecule Inhibitors of Shiga Toxin. cell reporter, cycloheximide protein synthesis inhibition counterscreen. max response, %. actives 12% (n = 300,000); in the data active = max response mostly above about 13%, no sharp cut-off; inactive = mostly below about 14%; note: read at 38.3 µM for the half of the compounds with a filed dose
HCMV inh = qHTS Assay for inhibitors of the human cytomegalovirus (HCMV). actives 4.5% (n = 410,000). HFF cells, HCMV-luciferase reporter, 72 h; stronger effect = lower value. activity change, negative = inhibition, % at 57.5 µM; in the data active = activity change below about -60%; inconclusive = no clear call, values can overlap the other calls; inactive = above about -39%
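Screen run at 2 compound doses on HFFs infected with reporter HCMV, MOI 1 PFU/cell. Luciferase activity from cell lysates at 72 h post infection gave inhibition relative to buffer-only and Salinomycin wells.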
Pf growth 48h = Primary qHTS for delayed death inhibitors of the malarial parasite plastid, 48 hour incubation | actives 5.9% (n = 310,000) | P. falciparum luciferase growth in erythrocytes, 48 h | AID 504832, 2011 | Potency, µM (titrated, usually from 28.7 µM), hits mostly inhibitors
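Cell-based growth assay: transgenic P. falciparum expressing firefly luciferase, cultured in red cells within RPMI 1640 containing 0.5% w/v Albumax, 24 mM bicarbonate and gentamycin. A drop in luciferase activity indicates inhibition.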
Shiga inhibitor = A qHTS for Small Molecule Inhibitors of Shiga Toxin | Vero cells, Shiga toxin protein synthesis inhibition reporter | inhibition, % at 38.7 µM | actives 9.2% (n = 290,000) | AID 2315, 2010; in the data active = inhibition mostly above about 28%, no sharp cut-off; inactive = mostly below about 43%
Large screens that a line does not name were inactive. Shown are actives, neighbours in structure and some others; about 20% of the full set was active somewhere. Unless noted, calls come from the whole dose curve; as a rule, active = well fitted inhibition curve with a large enough effect; inconclusive = small, poorly fitted or top-dose-only effect, or another doubt; inactive = no such curve, though single readings can be large or run the other way.

O=C(COc1ccc2c(-c3ccccc3)cc(=O)oc2c1)NCCCn1ccnc1	Pf growth 48h inconclusive
CCCCCCCCCn1ccc(=N)cc1	Pf growth 96h inconclusive, HCMV inh -94.7, Pf growth 48h 0.165µM
COc1ccc(Nc2c(C)cccc2C)cc1	none
CCc1ccc(NC(=O)C2CCCN2S(=O)(=O)c2ccc3c(c2)C(C)(C)C(=O)N3C)cc1 (centres undefined)	Pf growth 48h inconclusive
O[C@H]1CN(Cc2cccs2)[C@@H](c2ccccc2)C[C@@H]1n1cc(-c2ccc(F)cc2)nn1	none (no result: Pf growth 96h, Cycloheximide cs, Pf growth 48h, Shiga inhibitor)
O=C(NCc1cccnc1)Nc1cccc(Cl)c1	Pf growth 96h inconclusive
COc1ccc(CCNC(=O)c2ccc(CNS(=O)(=O)c3cccc(Cl)c3)cc2)cc1OC	none
Cc1nc(-c2c(-c3ccc(O)cc3O)noc2C(F)(F)F)cs1	HCMV inh -67, Pf growth 48h inconclusive (no result: Pf growth 96h)
Cc1cc(S(=O)(=O)Nc2nc(CN3CCOCC3)nc3sc4c(c23)CCCC4)ccc1F	Pf growth 96h inconclusive (no result: Pf growth 48h)
O=C(C[n+]1cc(-c2ccc(F)cc2)n2c1CCC2)N1c2ccccc2Sc2ccccc21	Pf growth 96h inconclusive, Cycloheximide cs 44, Pf growth 48h 13µM, Shiga inhibitor 54
COC(=O)c1ccc2nc(C3CCCCC3)c(Cc3ccccc3)n2c1	none (no result: Pf growth 96h, Cycloheximide cs, Pf growth 48h, Shiga inhibitor)
Cc1ccc(-c2csc(Nc3ccccc3)[n+]2CCc2ccccc2)cc1	Pf growth 96h 2.1µM, Cycloheximide cs 23, Pf growth 48h 12µM, Shiga inhibitor 70
O=C(Cn1cc(C(=O)C2CC2)c2ccccc21)NCc1ccccc1	Cycloheximide cs 34, Shiga inhibitor 53
COc1cccc(C(=O)CC(C#N)c2ccc(F)cc2)c1 (centres undefined)	Pf growth 48h inconclusive, Shiga inhibitor 25.6 (no result: HCMV inh)
COc1cccc(OC)c1C(=O)Nc1nc2c(s1)CCc1ccccc1-2	none (no result: Pf growth 96h, Cycloheximide cs, Pf growth 48h, Shiga inhibitor)
CCOc1ccc(NCc2cccn2-c2nnc(N3CCC(C(=O)NCCCN4C(C)CCCC4C)CC3)s2)cc1 (centres undefined)	HCMV inh inconclusive, Pf growth 48h inconclusive
C/C(=N/OC(=O)C1CC12CCC2)c1ccc(Br)cc1 (centres undefined)	Cycloheximide cs 68, Shiga inhibitor 156
Brc1c(CSc2nncn2-c2ccccc2)nc2ncccn12	none
CCCS(=O)(=O)c1nc(S(=O)(=O)c2ccc(C)cc2)c(N2CC(C)OC(C)C2)s1 (centres undefined)	Pf growth 48h inconclusive
CC(C)C(=O)Nc1ccc(N2CCN(C)CC2)c(F)c1	Cycloheximide cs 22
COC(=O)CCCC1=CC2=C(c3ccccc3)C(=O)C(C)(OC(=O)C3CCCC3)C(=O)C2=CN1Cc1ccco1 (centres undefined)	Pf growth 96h 11.7µM, Pf growth 48h inconclusive
CCC(NC(=S)NCc1ccc(F)cc1)c1ccccc1 (centres undefined)	Pf growth 96h inconclusive, Pf growth 48h 6.6µM
Cc1nnc(SCC(=O)Nc2ccc(N3CCN(S(C)(=O)=O)CC3)cc2)o1	none
Cc1ccc(N(Cc2ccco2)C(=O)c2ccc(N3CCCCC3)c([N+](=O)[O-])c2)cc1	Pf growth 96h 12µM, Cycloheximide cs 44, HCMV inh -66, Shiga inhibitor 106
COC1CCCN(Cc2cn(C)nc2-c2ccc(Oc3ccccc3)cc2)C1 (centres undefined)	Pf growth 96h inconclusive
O=C1C2CC=C(Cl)CC2C(=O)N1CCC[n+]1cccc2ccccc21 (centres undefined)	Pf growth 96h inconclusive, Pf growth 48h 9.3µM
COc1cc(CNc2ccc3[nH]c(=O)[nH]c3c2)ccc1OCc1ccccc1Cl	HCMV inh inconclusive
CCOC(=O)C(C)Oc1c(C(=O)OC)sc2ncccc12 (centres undefined)	Pf growth 96h inconclusive, Pf growth 48h inconclusive
COc1cc2c3nnc(-c4ccccc4)c-3cn(Cc3ccc(F)cc3)c2cc1OC	Pf growth 96h inconclusive, HCMV inh -66.0
CSCC[C@H](NC(=O)[C@H](CC(C)C)NC(=O)[C@@H]1CCCN1C(=O)[C@H](Cc1ccccc1)NC(=O)[C@H](Cc1ccccc1)NC(=O)[C@@H]1CCC(=O)N1)C(N)=O	none (no result: Pf growth 96h, HCMV inh, Pf growth 48h)
COc1ccc(C(=O)Sc2nncc3ccccc23)cc1	Cycloheximide cs 20
O=C1c2oc3ccccc3c(=O)c2C(c2ccccc2)N1Cc1ccc2c(c1)OCO2 (centres undefined)	none (no result: Pf growth 96h, Cycloheximide cs, Pf growth 48h, Shiga inhibitor)
O=C1CCCc2ccccc2N1Cc1c(Cl)cccc1Cl	none
COc1ccc(Cl)cc1NC(=O)CN(C)C(=O)CCCNC(=O)c1ccc(Cl)cc1	none (no result: Cycloheximide cs, Shiga inhibitor)
C/C(CC(=O)Nc1ccccc1C)=N\NC(=O)Cc1csc(N)n1	Cycloheximide cs 40.6, Shiga inhibitor 62.4
Cc1ccccc1N=CC1=C(O)c2ccccc2C1=O	Cycloheximide cs 34.7
O=C(CSc1nc(-c2ccccc2Cl)ns1)c1ccc(Cl)cc1	none
CCCn1nnc(NC(=O)c2ccc(Br)o2)n1	none (no result: Pf growth 96h)
CCOC(=O)c1c(CSc2ccc(C)cc2)oc2ccc(O)cc12	Pf growth 96h inconclusive, Pf growth 48h inconclusive
COc1cccc(CN2CC(C(=O)NCc3ncc(C)[nH]3)CCC2=O)c1 (centres undefined)	none
